What all share (assay): universal protein binding microarray (PBM); transcription factors of Arabidopsis thaliana; high values mean tight binding
The target in one assay is T1, GST-ANAC092(1-176) (Arabidopsis thaliana, UniProt Q9FKA0 1-176).
T1 sequence: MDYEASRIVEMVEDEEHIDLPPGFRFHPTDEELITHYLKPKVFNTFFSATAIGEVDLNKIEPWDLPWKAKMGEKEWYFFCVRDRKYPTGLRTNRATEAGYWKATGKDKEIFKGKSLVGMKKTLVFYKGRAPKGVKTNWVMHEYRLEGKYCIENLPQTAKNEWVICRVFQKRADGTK
To be noted: protein: recombinant; tags: GST; chain copies: 2; dsDNA, one strand shown. The method in brief: (§1)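 Binding is expressed as the normalised enrichment score (E-score). Proteins carrying a GST tag, whether NAC-domain, full-length or DNA-binding-domain forms, were induced in cells, and zinc acetate was added for zinc-finger proteins. After purification on glutathione–Sepharose 4B and quantification by A280 or anti-GST western blot, each was applied in duplicate at 200 to 500 nM final to custom all-10-mer Agilent 4 × 180K arrays made double-stranded by primer extension. Gapped and ungapped 8-mers were scored.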

The target in a further assay is GST-NTL6(1-168) (Arabidopsis thaliana, UniProt Q9SCK6 1-168). To be noted: protein: recombinant; tags: GST; chain copies: 2; dsDNA, one strand shown. The method in brief:
as §1

For the next assay, the target named is T2, GST-ANAC019 NAC domain (Arabidopsis thaliana, UniProt Q9C932 14-162).
T2 sequence: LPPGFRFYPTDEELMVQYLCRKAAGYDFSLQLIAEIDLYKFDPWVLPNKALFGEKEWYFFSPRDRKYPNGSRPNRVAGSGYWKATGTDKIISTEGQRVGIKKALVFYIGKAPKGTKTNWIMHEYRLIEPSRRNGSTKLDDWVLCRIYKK
To be noted: protein: recombinant; tags: GST; chain copies: 2; dsDNA, one strand shown. The method in brief: as §1

In another assay the target is T3, GST-ANAC055(1-171) (Arabidopsis thaliana, UniProt Q9LDY8 1-171).
T3 sequence: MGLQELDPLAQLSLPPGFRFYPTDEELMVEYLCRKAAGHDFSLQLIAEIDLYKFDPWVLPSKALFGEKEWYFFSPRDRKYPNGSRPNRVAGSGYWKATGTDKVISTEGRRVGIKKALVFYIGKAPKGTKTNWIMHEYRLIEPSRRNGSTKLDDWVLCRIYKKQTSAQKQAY
Particulars: protein: recombinant; tags: GST; chain copies: 2; dsDNA, one strand shown. The method in brief:
as §1

The target in a further assay is T4, GST-ATAF1 NAC domain (Arabidopsis thaliana, UniProt Q39013 7-158).
T4 sequence: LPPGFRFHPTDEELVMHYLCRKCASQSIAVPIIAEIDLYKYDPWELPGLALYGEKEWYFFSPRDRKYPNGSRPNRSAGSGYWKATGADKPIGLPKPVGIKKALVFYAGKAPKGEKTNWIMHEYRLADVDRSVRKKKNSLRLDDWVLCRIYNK
Particulars: protein: recombinant; tags: GST; chain copies: 2; dsDNA, one strand shown. The method in brief: as §1

The target in assay [1] is T5, GST-ANAC092(1-285) full length (Arabidopsis thaliana, UniProt Q9FKA0 1-285).
T5 sequence: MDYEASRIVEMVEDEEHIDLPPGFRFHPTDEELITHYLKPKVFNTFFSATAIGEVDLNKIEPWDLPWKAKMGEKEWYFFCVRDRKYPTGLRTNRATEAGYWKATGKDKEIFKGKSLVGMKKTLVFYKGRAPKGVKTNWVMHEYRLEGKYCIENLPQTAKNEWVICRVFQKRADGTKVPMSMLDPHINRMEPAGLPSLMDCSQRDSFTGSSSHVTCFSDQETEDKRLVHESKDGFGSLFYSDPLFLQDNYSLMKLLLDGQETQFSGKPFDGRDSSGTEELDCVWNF
Particulars: protein: recombinant; tags: GST; chain copies: 2; dsDNA, one strand shown. The procedure, abridged:
as §1

A further assay has as its target T6, GST-NAP(1-166) (Arabidopsis thaliana, UniProt O49255 1-166).
T6 sequence: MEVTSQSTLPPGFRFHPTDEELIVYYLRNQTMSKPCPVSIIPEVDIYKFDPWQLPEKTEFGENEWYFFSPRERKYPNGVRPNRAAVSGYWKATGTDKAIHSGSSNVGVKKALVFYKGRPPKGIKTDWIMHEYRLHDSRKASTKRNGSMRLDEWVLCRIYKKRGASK
To be noted: protein: recombinant; tags: GST; chain copies: 2; dsDNA, one strand shown. The procedure, abridged: as §1

The target in a further assay is T7, GST-NST2(1-184) (Arabidopsis thaliana, UniProt Q9M274 1-184).
T7 sequence: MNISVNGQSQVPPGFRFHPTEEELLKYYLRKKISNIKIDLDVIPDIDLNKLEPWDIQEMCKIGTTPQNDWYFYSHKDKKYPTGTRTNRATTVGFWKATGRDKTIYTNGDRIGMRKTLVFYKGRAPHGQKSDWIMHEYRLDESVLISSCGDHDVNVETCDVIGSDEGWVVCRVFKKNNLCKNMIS
To be noted: protein: recombinant; tags: GST; chain copies: 2; dsDNA, one strand shown. The procedure, abridged: as §1

A further assay addresses T8, GST-NTL8 NAC domain (Arabidopsis thaliana, UniProt Q9XIN7 14-156).
T8 sequence: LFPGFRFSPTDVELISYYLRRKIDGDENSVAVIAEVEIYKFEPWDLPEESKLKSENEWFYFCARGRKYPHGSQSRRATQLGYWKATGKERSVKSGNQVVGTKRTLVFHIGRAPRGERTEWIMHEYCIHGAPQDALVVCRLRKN
Particulars: protein: recombinant; tags: GST; chain copies: 2; dsDNA, one strand shown. The method in brief: as §1

In the next assay the target is T9, GST-SND1(1-203) (Arabidopsis thaliana, UniProt Q9LPI7 1-203).
T9 sequence: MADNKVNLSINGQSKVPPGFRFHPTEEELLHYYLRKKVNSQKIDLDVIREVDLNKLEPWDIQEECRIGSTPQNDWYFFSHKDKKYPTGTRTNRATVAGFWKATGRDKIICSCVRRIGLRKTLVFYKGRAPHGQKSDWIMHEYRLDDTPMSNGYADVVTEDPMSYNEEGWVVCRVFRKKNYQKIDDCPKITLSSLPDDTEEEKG
To be noted: protein: recombinant; tags: GST; chain copies: 2; dsDNA, one strand shown. The procedure, abridged:
as §1

A further assay deals with T10, GST-VND3 NAC domain (Arabidopsis thaliana, UniProt Q9FH59 12-162).
T10 sequence: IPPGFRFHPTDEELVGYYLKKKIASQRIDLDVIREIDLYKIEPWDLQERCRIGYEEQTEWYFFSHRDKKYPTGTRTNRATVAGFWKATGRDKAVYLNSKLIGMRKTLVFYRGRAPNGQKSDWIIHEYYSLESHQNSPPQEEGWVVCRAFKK
Particulars: protein: recombinant; tags: GST; chain copies: 2; dsDNA, one strand shown. The method in brief: as §1

Another assay addresses T11, GST-VND7 NAC domain (Arabidopsis thaliana, UniProt Q9C8W9 9-158).
T11 sequence: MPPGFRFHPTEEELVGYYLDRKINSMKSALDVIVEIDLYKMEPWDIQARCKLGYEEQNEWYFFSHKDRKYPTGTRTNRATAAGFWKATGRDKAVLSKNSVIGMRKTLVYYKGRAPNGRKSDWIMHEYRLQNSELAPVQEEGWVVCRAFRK
To be noted: protein: recombinant; tags: GST; chain copies: 2; dsDNA, one strand shown. The method in brief: as §1

In a further assay the target is GST-WRKY1(266-371) (Arabidopsis thaliana, UniProt Q9SI37 266-371). To be noted: protein: recombinant; tags: GST; dsDNA, one strand shown. The procedure, abridged: as §1
Sequence of GST-WRKY1(266-371) (Q9SI37 266-371): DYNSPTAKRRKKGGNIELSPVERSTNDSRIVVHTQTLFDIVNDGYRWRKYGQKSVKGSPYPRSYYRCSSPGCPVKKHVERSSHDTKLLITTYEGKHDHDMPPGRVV

Sequence of GST-NTL6(1-168) (Q9SCK6 1-168): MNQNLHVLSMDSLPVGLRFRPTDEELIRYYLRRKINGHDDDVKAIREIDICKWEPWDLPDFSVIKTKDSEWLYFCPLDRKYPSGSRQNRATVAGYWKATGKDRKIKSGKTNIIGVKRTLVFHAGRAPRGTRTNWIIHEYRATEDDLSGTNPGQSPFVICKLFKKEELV

Consider ACTAAGTA, for which the binding signal came out at 0.177 E-score in the assay with GST-ANAC092(1-176); 0.429 E-score with GST-NTL6(1-168); 0.19 E-score with GST-ANAC019 NAC domain; 0.216 E-score with GST-ANAC055(1-171); 0.192 E-score in the assay with GST-ATAF1 NAC domain; 0.126 E-score in assay [1]. Moreover, the binding signal with GST-NAP(1-166) was found to be 0.125 E-score; with GST-NST2(1-184) it was 0.252 E-score; in the assay with GST-NTL8 NAC domain, 0.116 E-score; with GST-SND1(1-203), 0.258 E-score; with GST-VND3 NAC domain, 0.279 E-score; in the assay with GST-VND7 NAC domain, 0.218 E-score. For the same sequence, the binding signal with GST-WRKY1(266-371) was 0.0999 E-score.
In the case of AGATTGAC, the binding signal was 0.135 E-score with GST-ANAC092(1-176); 0.0646 E-score in the assay with GST-NTL6(1-168); 0.0571 E-score with GST-ANAC055(1-171); 0.0846 E-score in the assay with GST-ATAF1 NAC domain; 0.15 E-score in [1]; 0.0869 E-score with GST-NST2(1-184). Also, the binding signal in the assay with GST-SND1(1-203) amounted to 0.179 E-score; with GST-VND3 NAC domain, 0.0944 E-score; with GST-VND7 NAC domain, 0.0768 E-score; with GST-WRKY1(266-371), 0.457 E-score.
For AGTCAACA, the binding signal came to 0.161 E-score with GST-ANAC092(1-176); 0.0859 E-score with GST-NTL6(1-168); 0.125 E-score in the assay with GST-ANAC019 NAC domain; 0.0844 E-score with GST-ANAC055(1-171); 0.152 E-score in the assay with GST-ATAF1 NAC domain; 0.0634 E-score in assay [1]. The binding signal with GST-NST2(1-184) was 0.0624 E-score; in the assay with GST-NTL8 NAC domain, 0.0937 E-score; with GST-SND1(1-203) it was 0.19 E-score; with GST-VND3 NAC domain it was 0.13 E-score; in the assay with GST-VND7 NAC domain, 0.0805 E-score; in the assay with GST-WRKY1(266-371), 0.488 E-score.
As to ACAAGTCA, the binding signal with GST-ANAC092(1-176) was 0.0976 E-score; with GST-NTL6(1-168) it was 0.0563 E-score; in assay [1], 0.276 E-score; with GST-NAP(1-166) it was 0.146 E-score; with GST-NST2(1-184), 0.0664 E-score; in the assay with GST-NTL8 NAC domain, 0.0517 E-score. In addition, the binding signal amounted to 0.114 E-score in the assay with GST-SND1(1-203), 0.0796 E-score in the assay with GST-VND3 NAC domain, 0.0869 E-score in the assay with GST-VND7 NAC domain and 0.43 E-score with GST-WRKY1(266-371).
As for ATTACGTC, the binding signal in the assay with GST-ANAC092(1-176) came to 0.366 E-score; in the assay with GST-ANAC019 NAC domain, 0.329 E-score; with GST-ANAC055(1-171) it was 0.353 E-score; with GST-ATAF1 NAC domain it was 0.356 E-score; in [1], 0.405 E-score; with GST-NAP(1-166), 0.376 E-score. Moreover, the binding signal with GST-NST2(1-184) stood at 0.333 E-score; with GST-SND1(1-203) it was 0.432 E-score; with GST-VND3 NAC domain it was 0.37 E-score; in the assay with GST-VND7 NAC domain, 0.357 E-score; with GST-WRKY1(266-371), 0.0595 E-score.
As to GTACGGCA, the binding signal worked out at 0.395 E-score with GST-ANAC092(1-176); 0.451 E-score with GST-ANAC019 NAC domain; 0.362 E-score with GST-ANAC055(1-171); 0.385 E-score with GST-ATAF1 NAC domain; 0.439 E-score in [1]; 0.342 E-score in the assay with GST-NAP(1-166). The binding signal turned out to be 0.178 E-score in the assay with GST-NST2(1-184); 0.236 E-score with GST-SND1(1-203); 0.424 E-score with GST-VND3 NAC domain; 0.425 E-score in the assay with GST-VND7 NAC domain; 0.0953 E-score in the assay with GST-WRKY1(266-371).
Take ATGACGTG: the binding signal with GST-ANAC092(1-176) came to 0.458 E-score; with GST-ANAC019 NAC domain it was 0.311 E-score; with GST-ANAC055(1-171), 0.366 E-score; with GST-ATAF1 NAC domain, 0.317 E-score; in [1], 0.463 E-score; with GST-NAP(1-166) it was 0.36 E-score. The binding signal with GST-NST2(1-184) is 0.258 E-score; with GST-SND1(1-203), 0.326 E-score; in the assay with GST-VND3 NAC domain, 0.366 E-score; in the assay with GST-VND7 NAC domain, 0.322 E-score; with GST-WRKY1(266-371) it was 0.0849 E-score.

(Values after PMC4081100, “A DNA-binding-site landscape and regulatory network analysis for NAC transcription factors in Arabidopsis thaliana”.)
